Test results reported in PubChem BioAssay AID1159580 (chemical genetic matrix, 2015).
Where “and” joins values, the source holds several entries; their conditions need not be identical. Equal entries are not always repeated. The campaign covered roughly 5,500 compounds. About 2,000 (36%) were called active. Inconclusive results (about 18%) are left out. No stated cut-off is given here; in the data, active means normalized growth mostly below about 0.91 (no sharp cut-off); inconclusive means no clear call, values can overlap the other calls; inactive means mostly above about 0.92. The list shows a part of the results.

Test: chemical genetic growth profiling, strain panel (AID 1159580);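 further: tested at 20 µM; growth read once vehicle control cultures reached saturation at 30 °C; 1 = growth at the plate median or of vehicle wells; lower values mean less growth of the strain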
Details: growth OD

Measured: normalized growth

COC(=O)C1=C(C)NC(C)=C(C(=O)OCCN(C)Cc2ccccc2)C1c1cccc([N+](=O)[O-])c1 (stereo unspecified)
inactive: S. cerevisiae deletion strains, locus YJR075W, strain HOC1, hits give low values 0.973 and 0.963 | S. cerevisiae deletion strains, locus YKL009W, strain mrt4, hits give low values 0.97 | S. cerevisiae deletion strains, locus YKL068W, hits give low values 0.994 | S. cerevisiae deletion strains, locus YKL085W, strain MDH1 (second series), hits give low values 0.993 | S. cerevisiae deletion strains, locus YKL085W, strain MDH1, hits give low values 0.993 | S. cerevisiae deletion strains, locus YKL160W, strain elf1, hits give low values 0.963 | S. cerevisiae deletion strains, locus YKL190W, strain CNB1, hits give low values 0.99 | S. cerevisiae deletion strains, locus YKR001C, strain vps1, hits give low values 1.01 | S. cerevisiae deletion strains, locus YKR026C, strain gcn3, hits give low values 0.97 | S. cerevisiae deletion strains, locus YKR091W, strain srl3, hits give low values 0.993 | S. cerevisiae deletion strains, locus YLL001W, strain dnm1, hits give low values 0.98 | S. cerevisiae deletion strains, locus YLL026W, hits give low values 0.998 | S. cerevisiae deletion strains, locus YLL041C, strain sdh2, hits give low values 0.968 | S. cerevisiae deletion strains, locus YLR027C, strain aat2, hits give low values 0.988 | S. cerevisiae deletion strains, locus YLR039C, strain RIC1, hits give low values 0.999 | S. cerevisiae deletion strains, locus YLR058C, strain SHM2, hits give low values 0.963 | S. cerevisiae deletion strains, locus YLR102C, strain apc9, hits give low values 0.987 | S. cerevisiae deletion strains, locus YLR113W, strain HOG1, hits give low values 0.93 | S. cerevisiae deletion strains, locus YLR221C, strain rsa3, hits give low values 0.982 | S. cerevisiae deletion strains, locus YLR258W, strain gsy2, hits give low values 0.973 | S. cerevisiae deletion strains, locus YLR262C, strain YPT6 (second series), hits give low values 0.952 | S. cerevisiae deletion strains, locus YLR262C, strain YPT6, hits give low values 0.947 | S. cerevisiae deletion strains, locus YLR268W, strain sec22, hits give low values 1 | S. cerevisiae deletion strains, locus YLR320W, strain mms22, hits give low values 0.986 | S. cerevisiae deletion strains, locus YLR330W, strain CHS5, hits give low values 0.993 | S. cerevisiae deletion strains, locus YLR342W, strain FKS1 (second series), hits give low values 0.957 | S. cerevisiae deletion strains, locus YLR342W, strain FKS1, hits give low values 0.996 | S. cerevisiae deletion strains, locus YLR357W, strain rsc2, hits give low values 0.965 | S. cerevisiae deletion strains, locus YLR370C, strain arc18, hits give low values 0.984 | S. cerevisiae deletion strains, locus YLR371W, strain rom2, hits give low values 0.967 | S. cerevisiae deletion strains, locus YLR384C, strain iki3, hits give low values 0.98 | S. cerevisiae deletion strains, locus YLR418C, strain cdc73, hits give low values 0.96 | S. cerevisiae deletion strains, locus YML016C, strain PPZ1, hits give low values 0.99 | S. cerevisiae deletion strains, locus YML032C, strain rad52, hits give low values 0.961 | S. cerevisiae deletion strains, locus YML120C, strain ndi1, hits give low values 1.02 | S. cerevisiae deletion strains, locus YML124C, strain tub3, hits give low values 0.992 | S. cerevisiae deletion strains, locus YMR058W, strain fet3, hits give low values 0.993 | S. cerevisiae deletion strains, locus YMR078C, strain ctf18, hits give low values 0.977 | S. cerevisiae deletion strains, locus YMR125W, strain sto1, hits give low values 0.978 | S. cerevisiae deletion strains, locus YMR129W, hits give low values 1 | S. cerevisiae deletion strains, locus YMR205C, strain PFK2, hits give low values 0.986 | S. cerevisiae deletion strains, locus YMR223W, strain ubp8, hits give low values 0.978 | S. cerevisiae deletion strains, locus YMR231W, strain pep5, hits give low values 0.998 | S. cerevisiae deletion strains, locus YMR263W, strain SAP30, hits give low values 0.988 | S. cerevisiae deletion strains, locus YMR307W, strain GAS1, hits give low values 0.744 | S. cerevisiae deletion strains, locus YNL067W, strain RPL9B, hits give low values 0.999 | S. cerevisiae deletion strains, locus YNL071W, strain lat1, hits give low values 0.97 | S. cerevisiae deletion strains, locus YNL128W, strain TEP1, hits give low values 0.987 and 1.05 | S. cerevisiae deletion strains, locus YNL153C, strain GIM3, hits give low values 0.98 | S. cerevisiae deletion strains, locus YNL175C, strain NOP13, hits give low values 1 | S. cerevisiae deletion strains, locus YNL183C, strain NPR1, hits give low values 0.923 | S. cerevisiae deletion strains, locus YNL197C, strain WHI3, hits give low values 1.02 | S. cerevisiae deletion strains, locus YNL209W, strain ssb2, hits give low values 0.978 | S. cerevisiae deletion strains, locus YNL224C, strain SQS1, hits give low values 0.993 | S. cerevisiae deletion strains, locus YNL233W, strain BNI4, hits give low values 0.981 | S. cerevisiae deletion strains, locus YNL248C, strain rpa49, hits give low values 0.968 | S. cerevisiae deletion strains, locus YNL250W, strain rad50, hits give low values 0.981 | S. cerevisiae deletion strains, locus YNL271C, strain bni1, hits give low values 1 | S. cerevisiae deletion strains, locus YNL298W, strain CLA4, hits give low values 0.996 | S. cerevisiae deletion strains, locus YNL307C, strain MCK1, hits give low values 0.968 | S. cerevisiae deletion strains, locus YNL322C, strain KRE1 (second series), hits give low values 0.996 | S. cerevisiae deletion strains, locus YNL322C, strain KRE1, hits give low values 0.995 | S. cerevisiae deletion strains, locus YNR049C, strain mso1, hits give low values 0.974 | S. cerevisiae deletion strains, locus YNR052C, strain pop2, hits give low values 0.999 | S. cerevisiae deletion strains, locus YOL006C, strain TOP1, hits give low values 1.01 | S. cerevisiae deletion strains, locus YOL012C, strain htz1 0.795 | S. cerevisiae deletion strains, locus YOL147C, strain pex11, hits give low values 0.99 | S. cerevisiae deletion strains, locus YOR001W, strain rrp6, hits give low values 0.994 | S. cerevisiae deletion strains, locus YOR061W, strain CKA2, hits give low values 0.964 | S. cerevisiae deletion strains, locus YOR069W, strain VPS5, hits give low values 1.01 | S. cerevisiae deletion strains, locus YOR070C, strain gyp1, hits give low values 0.979 | S. cerevisiae deletion strains, locus YOR080W, strain dia2, hits give low values 0.979 | S. cerevisiae deletion strains, locus YOR083W, strain WHI5 (second series), hits give low values 1.01 | S. cerevisiae deletion strains, locus YOR083W, strain WHI5, hits give low values 1 | S. cerevisiae deletion strains, locus YOR106W, strain vam3, hits give low values 0.971 | S. cerevisiae deletion strains, locus YOR136W, strain idh2, hits give low values 0.984 | S. cerevisiae deletion strains, locus YOR144C, strain elg1, hits give low values 0.999 | S. cerevisiae deletion strains, locus YOR184W, strain ser1, hits give low values 0.956 | S. cerevisiae deletion strains, locus YOR231W, strain MKK1, hits give low values 0.969 | S. cerevisiae deletion strains, locus YOR265W, strain rbl2, hits give low values 0.999 | S. cerevisiae deletion strains, locus YOR270C, strain vph1, hits give low values 0.939 | S. cerevisiae deletion strains, locus YOR290C, strain snf2, hits give low values 0.975 | S. cerevisiae deletion strains, locus YOR316C, strain cot1, hits give low values 0.98 | S. cerevisiae deletion strains, locus YPL051W, strain arl3, hits give low values 0.979 | S. cerevisiae deletion strains, locus YPL055C, strain LGE1, hits give low values 0.951 and 0.966 | S. cerevisiae deletion strains, locus YPL078C, strain atp4, hits give low values 0.995 | S. cerevisiae deletion strains, locus YPL106C, strain sse1, hits give low values 0.887 | S. cerevisiae deletion strains, locus YPL240C, strain hsp82, hits give low values 0.985 | S. cerevisiae deletion strains, locus YPL241C, strain CIN2, hits give low values 0.991 and 0.972 | S. cerevisiae deletion strains, locus YPL256C, strain CLN2, hits give low values 0.957 | S. cerevisiae deletion strains, locus YPR119W, strain clb2, hits give low values 0.984 | S. cerevisiae deletion strains, locus YPR141C, strain kar3, hits give low values 0.982 | S. cerevisiae deletion strains, locus YPR163C, strain tif3, hits give low values 0.996 | S. cerevisiae deletion strains, locus YPR167C, strain met16, hits give low values 0.988 | S. cerevisiae deletion strains, strain wtn01, hits give low values 0.981 | S. cerevisiae strains, strain wild type, hits give low values 0.998
